# Compounds with a hit are over-represented: about 4.8% of the library has one in this group of screens.
# ATXN2 expr inh: reduces ATXN2 reporter expression in HEK-293 cells; AID 1745845; actives 0.72% (n = 360,000); Potency, µM (titrated, usually from 57 µM), for inactives: top-dose activity change, negative = inhibition, actives largely listed as inhibitors; HEK-293 ATXN2-luciferase reporter, luminescence, 24 h; further: potency means the concentration at half of the fitted maximal effect; on the % scale 0 is the no-effect control and ±100 the full control effect; nearly all actives have a fitted effect of over 55% in size
#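 qHTS (up to 57 uM final) was run with 24 h compound exposure of reporter cells at 37 °C. Each well was multiplexed: SteadyGlo luminescence measured ATXN2-luciferase expression after a fluorogenic Gly-Phe-AFC viability readout (25 uM final).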
# USP1-UAF1 inh: blocks the human USP1/UAF1 deubiquitinase complex; Potency, µM (top dose mostly 57.1 µM), inactives show top-dose activity change, negative = inhibition, actives largely listed as inhibitors; recombinant USP1/UAF1, Ub-Rhodamine cleavage fluorescence; AID 743255; O94782; actives 0.23% (n = 390,000); further: potency means the concentration at half of the fitted maximal effect; on the % scale 0 is the no-effect control and ±100 the full control effect; nearly all actives have a fitted effect of over 60% in size
#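 Step one: compound is pinned into 1nM USP1/UAF1 in HEPES pH 7.8 buffer with TCEP. Step two: 15 min room-temperature incubation. Step three: Ub-Rho (150nM final) starts cleavage, tracked by fluorescence over six one-minute reads.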
# ATXN viability: cell viability loss in ATXN counter-screen; S2 cells (HEK-293 line with an ATXN2-luciferase reporter) viability, CellTiter-Fluor protease fluorescence, 24 h; Potency, µM (top dose mostly 56.7 µM), usual class: cytotoxic; actives 0.49% (n = 400,000); AID 651635; further: potency means the concentration at half of the fitted maximal effect; nearly all actives have a fitted effect of over 40% in size
# USP2a inh: USP2a (human) protease inhibition; USP2 core, Ub-CHOP2 coupled fluorogenic reporter, 485/531; Potency, µM (highest dose often 38.3 µM), for inactives: at the top dose activity change, negative = inhibition, usual class: inhibitors; actives 0.01% (n = 330,000); AID 463254;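 further: potency means the concentration at half of the fitted maximal effect; plate controls were DMSO wells for no effect and full inhibition by NEM control for full effect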
# Target sequence (O75604 whole entry, looked up): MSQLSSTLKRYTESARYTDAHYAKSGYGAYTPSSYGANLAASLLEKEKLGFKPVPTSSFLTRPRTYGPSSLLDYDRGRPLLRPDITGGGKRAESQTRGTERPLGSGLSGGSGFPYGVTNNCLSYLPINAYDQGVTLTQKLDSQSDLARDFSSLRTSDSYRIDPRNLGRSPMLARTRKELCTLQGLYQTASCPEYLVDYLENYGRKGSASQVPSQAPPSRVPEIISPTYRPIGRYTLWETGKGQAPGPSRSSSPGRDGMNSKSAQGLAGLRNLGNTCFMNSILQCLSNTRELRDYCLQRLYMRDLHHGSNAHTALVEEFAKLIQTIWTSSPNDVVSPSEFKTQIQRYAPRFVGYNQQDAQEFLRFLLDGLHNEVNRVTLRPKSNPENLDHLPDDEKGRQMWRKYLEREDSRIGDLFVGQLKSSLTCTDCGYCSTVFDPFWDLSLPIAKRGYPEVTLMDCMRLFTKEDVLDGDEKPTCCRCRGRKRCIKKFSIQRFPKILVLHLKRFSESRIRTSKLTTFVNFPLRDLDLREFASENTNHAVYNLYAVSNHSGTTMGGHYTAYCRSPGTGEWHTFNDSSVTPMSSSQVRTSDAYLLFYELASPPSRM
#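 Cell-free coupled assay: 10nM USP2 core preincubated 30min RT with compound in Tris-HCl pH 8.0/CaCl2/CHAPS buffer, then 25nM Ub-CHOP2 and 25nM reporter substrate; fluorescence (Ex 485/Em 531) read after 60min RT, normalized to NEM inhibition, concentration-response curves fitted.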
# IL1B secr inh: inhibitors of inflammasome signaling (IL-1 beta secretion) | THP-1 LPS/ATP IL-1B secretion, AlphaLISA, 16 h; stronger effect = lower value | activity change, % at 57.5 µM | actives 4.7% (n = 360,000) | AID 743279; in the data active means activity change below about -50%; inconclusive means mostly about -30% to -49%; further: on the % scale 0 is the no-effect control and ±100 the full control effect
#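 Secreted IL-1B measured by AlphaLISA bead assay after 16 h compound exposure of THP-1 cells; compounds (final up to 57.5 uM) added 1 h before LPS (250 ng/mL) and ATP (1.25 mM) stimulation; lower signal means less secretion.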
# Active calls of the source: *; i = inactive; ? = inconclusive; . = no result given; [ ] = remark or other dose. Unless noted, the call rests on the fitted dose curve; in most records, active means well fitted curve in the direction sought with a large enough effect; inconclusive means small, poorly fitted or top-dose-only effect, or another doubt; inactive means no such curve, though single readings can be large; an effect the other way counts as inactive or inconclusive.
SMILES,ATXN2 expr inh,USP1-UAF1 inh,ATXN viability,USP2a inh,IL1B secr inh
O=C(Oc1c(CN2CCOCC2)cc(Cl)c2cccnc12)c1cccs1,?,-16%,?,-4%,-58*
CC1CCC/C(=C\c2ccc(O)cc2)C1=O (centres undefined),.,-18%,i,.,-22
COc1cc(OC)cc(Oc2ccc(S(=O)(=O)N3CCCCC3)cc2[N+](=O)[O-])c1,2%,-20%,i,-1%,-99*
N#Cc1ncc(-c2ccc3c(c2)OCCOCCOCCOCCOCCO3)nc1C#N,7%,-16%,i,2%,22
COc1ccc(C(=O)NCC2Cc3cc(C)cc(-c4cc(C(C)=O)ccc4F)c3O2)c(OC)c1OC (centres undefined),.,.,i,.,.
Cc1[nH]c2ccccc2c1C(=O)C(C)OC(=O)c1ccc([N+](=O)[O-])o1 (centres undefined),-24%,-20%,i,2%,-62*
Cc1ccc(Cl)cc1Nc1nc2ccccc2c2nncn12,-9%,?,i,.,.
ClCc1nnc(-c2ccccc2)o1,.,-6%,?,1%,-88*
COc1ccc(NC(=O)c2cc3n(n2)C(C(F)(F)F)CC(c2ccco2)N3)cc1 (centres undefined),-7%,-18%,i,5%,?
Cc1cccc(NC(=O)CSc2nc(=O)n(CCN3CCOCC3)c3c2CCC3)c1C,.,-10%,.,.,.
COc1cc(/C=C(\C#N)C(=O)c2ccc(O)c(O)c2)cc(I)c1O,0%,25µM*,?,-8%,44
COCc1ccc(CN2Cc3ccccc3OC(c3ccccc3F)C2)o1 (centres undefined),.,.,i,.,.
COc1ccc(NC(=O)c2cccs2)cc1,26%,-11%,i,2%,-1
OCCN1CCN(c2ncnc3sc(-c4ccccc4)cc23)CC1,-14%,-20%,i,2%,-93*
Cc1ccc(NC(=O)CN(C)C(=O)c2ccc(Cl)c([N+](=O)[O-])c2)cc1,-3%,0%,i,5%,-85*
Cc1cc(CNC(=O)c2cnn(-c3ncc4c(n3)-c3ccccc3CCC4)c2C2CC2)on1,.,.,i,.,.
O=C(CCc1ccc(F)c(F)c1)NC1CCCN(Cc2ccc(Cl)cc2)C1 (centres undefined),-28%,-10%,i,2%,-78*
CCC(=O)Nc1cc2c(C)cc(=O)oc2cc1C,3%,-13%,i,0%,17
CCC(CC)C(=O)Nc1ccc(OCc2cc(=O)n3ccc(C)cc3n2)cc1,.,-1%,.,.,.
CSc1ccc(NC(=O)Nc2cccn(Cc3ccccc3F)c2=O)cc1,.,-24%,?,12%,-68*
O=C1C=CC(=O)N1Cc1ccccc1,?,8%,?,0%,-73*
O=C1/C(=C/c2ccc(F)cc2)SC(=S)N1CC(=O)N1CCCCC1c1cccnc1 (centres undefined),.,-13%,?,-1%,18
O=C(NCC1CCN(Cc2cccc(F)c2)CC1)c1cc2ccc3cccnc3c2[nH]1,.,-18%,.,.,.
CCCc1cc(=O)oc2c(C)c(OCC(=O)NC3CCN(Cc4ccccc4)CC3)ccc12,-2%,-9%,i,3%,-8
CCOC(=O)Cn1nc(C)c(NC(=O)c2ccc(Cl)c([N+](=O)[O-])c2)c1C,-19%,-4%,i,0%,-85*
SMILES,ATXN2 expr inh,USP1-UAF1 inh,ATXN viability,USP2a inh,IL1B secr inh
Cc1ccc(CNCCC2=CCCCC2)cc1,-12%,-12%,i,2%,-69*
O=C(/C=C/c1ccc([N+](=O)[O-])s1)N1CCCC1,.,?,?,2%,7
COc1ccccc1NS(=O)(=O)c1cc(N)ccc1N1CCCC1,-6%,-24%,?,2%,-18
COc1ccc(S(=O)(=O)/N=C2\C=C(Nc3ccc(O)cc3)C(=O)c3ccccc32)cc1,3.2µM*,7.1µM*,6.3µM*,-4%,-96*
O=[N+]([O-])c1ccc(N=NN(CCO)CCO)cc1,.,0%,i,1%,6
COc1ccc(C(C(=O)NC(C)(C)C)N(CCc2ccccc2)C(=O)CCC(=O)Nc2cc(C)on2)cc1 (centres undefined),-5%,-10%,i,-6%,-57*
COc1ccc(CNC(=O)c2cccc3c(-c4cccc(C(N)=O)c4)coc23)cc1OC,32µM*,.,18µM*,.,52
CC(=O)n1cc([C@H]2C=C(C(=O)NCc3ccccc3)O[C@@H](OCc3ccc(CO)cc3)C2)c2ccccc21,-26%,-25%,?,1%,-53*
COc1ccccc1C1C2=C(CC(C)(C)CC2=O)N(CC(=O)O)C2=C1C(=O)CC(C)(C)C2,12%,-19%,.,-5%,0
COc1ccc(NC(=O)CSc2c3c(nc4cc(Cl)ccc24)CCCC3)cc1OC,?,-10%,.,0%,-103*
Cc1ccccc1N1Cc2ccccc2C1=O,-10%,-33%,i,.,-5
C=CCNc1nc(NCCNC(C)=O)c2sc(-c3ccccc3)cc2n1,-15%,.,?,.,-3
Cc1c(C(=O)NCc2cccc(Cl)c2)sc(=O)n1Cc1ccc(F)cc1,-24%,.,i,.,-58*
O=C(C=Cc1ccc(CN(CCO)CCc2c[nH]c3ccccc23)cc1)NO,-52%,.,.,.,.
Cc1cccc(C)c1OCc1cc(C(=O)N2CCC(c3ccncc3)CC2)no1,-12%,-28%,i,1%,-68*
COCc1c(C(=O)N/N=C\c2cccs2)nnn1-c1nonc1N,17%,-14%,i,-1%,-68*
CCC(C)NC(=O)Cn1c(=O)n(-c2ccc(C)c(C)c2)c(=O)c2c3c(sc21)CCCCC3 (centres undefined),4%,-8%,i,.,.
Cc1c(C(=O)NCC2(N3CCOCC3)CCCCC2)cnn1-c1nccc(-c2ccccc2F)n1,.,.,i,.,.
O=C(c1ccc(S(=O)(=O)Cc2cc(F)ccc2F)c([N+](=O)[O-])c1)N1CCCCC1,8%,-14%,?,3%,-110*
Cc1cc(C2=NNC(=NC3CC3)SC2)c(C)n1-c1ccccc1F,0.28µM*,-14%,i,1%,0
N=C1SCC(=O)N1c1ncc(Cc2ccc(F)cc2)s1,?,-3%,?,2%,-104*
COc1ccccc1COc1cccn2c(N(C)C(=O)CCC3CCCC3)c(C)nc12,-3%,.,?,.,-21
COc1cc(/C=N/NC(=O)C(=O)/C=C2\NC(C)(C)Cc3ccccc32)ccc1O,-11%,-28%,?,-6%,-53*
C#CCN(Cc1ccccc1)S(=O)(=O)C=C,?,-19%,?,2%,-65*
Cc1ccc(OCC(=O)OC(C)CN2CCCCC2)cc1 (centres undefined),3%,-19%,?,2%,0
CCOC(=O)[C@]12CCC=C1N(Cc1ccc3c(c1)OCO3)C(=O)[C@H](CC(=O)NCc1cccs1)C2,1%,.,i,.,-8
CCOC(=O)N1CCC(N2Cc3cccc(C(=O)Nc4ccc(CC)cc4)c3C2=O)CC1,-22%,-20%,i,-1%,-70*

# Screening data from PubChem BioAssay.
